# A selection: hits, their analogues and other compounds. The true share with any hit is near 5.4%.
# ALR inh: inhibitors of human sulfhydryl oxidase ALR. P55789. purified ALR, DTT oxidation, H2O2 HRP-luminol luminescence. inhibition, % (concentration not given with the values). 290,000 tested, 3.8% active;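 active = mean replicate inhibition above about 79%, with every replicate also reaching it, limit read from the data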
# PHOSPHO1 block: inhibitors of human PHOSPHO1 phosphatase. recombinant PHOSPHO1, absorbance phosphatase assay. Q8TCT1. inhibition, % at 13.3 µM. 290,000 tested, 1.1% active; in the data active = inhibition above about 60%
# Target sequence (Q8TCT1 whole entry, looked up): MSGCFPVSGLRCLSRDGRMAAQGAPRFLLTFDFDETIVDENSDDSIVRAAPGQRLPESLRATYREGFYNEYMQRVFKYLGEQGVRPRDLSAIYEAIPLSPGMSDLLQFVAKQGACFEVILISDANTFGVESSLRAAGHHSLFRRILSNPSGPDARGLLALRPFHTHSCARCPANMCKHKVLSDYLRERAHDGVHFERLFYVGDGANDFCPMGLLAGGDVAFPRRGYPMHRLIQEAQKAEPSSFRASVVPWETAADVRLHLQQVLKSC
# rCAG RNA binder: molecules binding r(CAG) RNA repeats; 370,000 tested, 1.3% active; r(CAG) RNA repeat, TO-PRO-1 dye displacement fluorescence; inhibition, % at 3 µM;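 active = inhibition above the plate cutoff, the mean of all test compounds on that plate plus 3 SD, cut at about 35% in these data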;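 also: 0% = DMSO alone and 100% = 100 µM mitoxantrone as full dye displacement; higher means more dye released from RNA so lower well fluorescence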
# A3G deaminase: blocks human APOBEC3G single-stranded DNA deamination; Q9HC16; recombinant A3G, ssDNA deamination FAM/TAMRA fluorescence; inhibition, % at 20 µM; 330,000 tested, 0.28% active; AID 493012;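 active = inhibition of at least 40% at 20 µM, with no more than 30% in the related APOBEC3A deaminase screen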;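 also: plate controls were DMSO wells with A3G for no effect and wells lacking A3G enzyme for full effect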
# APOBEC3A inh: human APOBEC3A DNA deaminase inhibition. P31941. recombinant A3A, FAM/TAMRA ssDNA deamination fluorescence. inhibition, % at 20 µM. 330,000 tested, 0.41% active. AID 493011;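 active = at least 40% inhibition at 20 µM here, with at most 30% in a related deaminase screen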;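 also: plate controls were A3A with DMSO for no effect and wells lacking A3A enzyme for full effect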
# Target sequence (P31941 whole entry, looked up): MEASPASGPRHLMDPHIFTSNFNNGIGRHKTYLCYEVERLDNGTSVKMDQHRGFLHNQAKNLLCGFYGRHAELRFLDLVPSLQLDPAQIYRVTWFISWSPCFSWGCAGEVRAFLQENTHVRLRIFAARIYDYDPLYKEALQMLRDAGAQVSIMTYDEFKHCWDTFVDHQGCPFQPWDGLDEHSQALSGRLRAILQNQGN
# aDG glyco act: alpha-DG glycosylation activation; 360,000 tested, 0.22% active; activation, % at 10 µM; AID 624168; Pro5-aDG cells, alpha-DG glycosylation AlphaScreen (IIH6); 0% Pro5, 100% B10-LARGE cell signal;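 active = activation of at least 8% versus controls, or a plate z-score of at least 8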;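 also: Pro5 are CHO cells carrying HIG-tagged alpha-DG that lacks glycosylation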
# rCAG binder conf: r(CAG) RNA repeat binding, confirmation; 4,300 tested, 70% active; shares compounds with rCAG RNA binder; AID 652065; inhibition, % at 3 µM; TO-PRO-1 dye displacement fluorescence;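 active = inhibition above a per-plate cutoff, the mean inhibition of sample wells plus 3 SD, cut at about 35% in these data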;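 also: loss of TO-PRO-1 fluorescence as compound displaces dye from 1x1 AA loop RNA; 0% = DMSO only wells and 100% = 100 µM mitoxantrone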
# dCAG dye counter: counter-screen for rCAG RNA binders: DNA CAG dye complex inhibitors. inhibition, % at 3 µM. 4,300 tested, 94% active. shares compounds with rCAG RNA binder. AID 652068. d(CAG) DNA oligo TO-PRO-1 dye displacement, fluorescence;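 active = inhibition above its plate's cutoff, the mean test-well inhibition plus 3 SD, cut at about 4.8% in these data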;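 also: 0% = DNA dye mix with DMSO and 100% = 100 µM mitoxantrone; hits displace the dye from DNA and so lower well fluorescence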
# dCAG dye DR: counter-screen for rCAG binders: inhibitors of DNA CAG TO-PRO-1 complex; DNA CAG/GTC duplex TO-PRO-1 dye displacement fluorescence; 250 tested, 20% active; IC50, µM; shares compounds with rCAG RNA binder; in the data active = IC50 below about 10 µM
# The depositor's hits bear a star; i = inactive; ? = inconclusive; . = not tested or not shown.
SMILES,ALR inh,PHOSPHO1 block,rCAG RNA binder,A3G deaminase,APOBEC3A inh,aDG glyco act,rCAG binder conf,dCAG dye counter,others
Cc1ccc(S(=O)(=O)NC(=O)c2ccc(-c3ccc(C)c4ccccc34)o2)cc1,-9,-14,77*,-2,2,0,73*,28*,dCAG dye DR=8.4*
CCn1c(SCC(=O)NCCc2ccccc2)nc2sc3c(c2c1=O)CCN(C)C3,.,8,2,-3,-3,0,.,.,
O=C(O)CN1C(=O)/C(=C\c2cccc(OCc3ccc(Cl)cc3)c2)SC1=S,97*,.,78*,-1,0,0,91*,64*,
Oc1c(/C=C/C=C/C=Nc2ccccc2)sc(=S)n1Cc1ccccc1,-6,-61,46*,0,1,0,38*,20*,
Cc1ccc(S(=O)(=O)N2[C@@H](c3ccc(Cl)cc3)C(C(=O)O)=C[C@H]2CC2CCCC2)cc1,.,.,77*,-7,-6,0,77*,40*,
O=C(O)[C@@H]1CCCN1C(=O)c1ccccc1N1C(=O)[C@@H]2Cc3c([nH]c4ccccc34)C(c3cccc(Cl)c3)N2C1=O (some centres not stated),97*,34,35*,-6,-1,0,49*,13*,
CCC(=O)NC(NC(=S)Nc1ccc(S(N)(=O)=O)cc1)C(Cl)(Cl)Cl (configuration not stated),29,-7,53*,-5,1,0,4,1,
O=S(=O)(Nc1cccc2c1ccc1cccn12)c1cccs1,-4,12,38*,-3,0,0,32,13*,
Cc1ccc(/C=N/Nc2ncnc3nc[nH]c23)cc1,65,-16,10,-5,0,0,.,.,
COc1cc(C(=O)Nc2c(C(=O)O)[nH]c3ccc(Br)cc23)cc(OC)c1OC,39,-5,84*,-6,0,0,78*,40*,
COc1ccccc1-c1n[nH]c(=S)n1Cc1ccco1,7,32,.,23,-3,.,.,.,
Cc1ccc(N=Nc2c(N)n[nH]c2N)cc1,46,.,4,-5,-2,0,.,.,
O=C(Nc1ccccc1Cc1ccccc1)c1ccccc1NS(=O)(=O)c1ccc(Cl)s1,5,-2,91*,-1,0,1,91*,66*,
Clc1cccc(Cc2c(-c3ccccc3)nc3ccc(Br)cn23)c1,.,.,46*,.,.,0,38*,9.2*,
COc1cccc(OCc2cc(/C=N/Nc3ccc(C(=O)O)cc3)ccc2OC)c1,?,2,64*,-5,-4,0,74*,37*,
CCC1CCCCN1S(=O)(=O)c1ccc(NC(=O)c2ccncc2)cc1 (configuration not stated),-18,14,-3,-5,-3,3,.,.,
COc1ccccc1N1CCN(S(=O)(=O)CCNC(=O)CC2CCCC2)CC1,.,.,-2,.,.,0,.,.,
O=C(COc1ccccc1F)Nc1cc(S(=O)(=O)Nc2cccc(Cl)c2)ccc1O,.,.,64*,-4,4,0,56*,22*,
CCCCn1nnnc1C(c1cc2ccccc2o1)N(C)Cc1ccc(Cl)cc1 (configuration not stated),.,.,5,.,.,0,.,.,
COC(=O)c1ccc(N2CCC(c3cc(-c4ccc(OC)cc4)n[nH]3)CC2)c([N+](=O)[O-])c1,-3,7,9,-8,-1,4,.,.,
CCOc1ccc(Cn2ccnc2)cc1[N+](=O)[O-],.,-9,2,1,2,0,.,.,
O=C(Nc1cccs1)OC1CC2CC1[C@H]1CCCCN1C2 (some centres not stated),.,.,3,.,.,.,.,.,
CCOc1cc(C(=O)NC(=S)Nc2ccc(Cl)c(C(=O)O)c2)cc(OCC)c1OCC,27,33,41*,-6,-1,0,28,5.6*,
CCN(CC)c1nc2c3c(nc4c(c3c1C#N)CC(=O)N4c1ccc(Cl)cc1)NC(C)=N2,-6,-14,60*,-1,5,0,52*,23*,
CCOc1ccc(NS(=O)(=O)c2ccc(NS(=O)(=O)c3ccc(SC)cc3)cc2)cc1,-7,13,49*,-8,-2,0,55*,18*,
SMILES,ALR inh,PHOSPHO1 block,rCAG RNA binder,A3G deaminase,APOBEC3A inh,aDG glyco act,rCAG binder conf,dCAG dye counter,others
COc1ccc([C@@H]2CC=C(C(=O)O)[C@H](c3ccc(Cl)cc3)N2S(=O)(=O)c2ccc(Cl)cc2)cc1,37,.,59*,-3,0,0,74*,38*,
Fc1ccc(-c2nc3c(Cl)cc(C(F)(F)F)cn3c2Cc2cccc(Cl)c2)cc1,.,.,38*,.,.,0,5,4.6*,
Cc1cc(C(=O)Nc2sc3c(c2C#N)CCC3)no1,14,10,11,3,10,0,.,.,
COc1cc(NS(=O)(=O)c2ccc(NC(=S)NC(=O)COc3ccccc3OC)cc2)nc(OC)n1,9,2,44*,11,3,0,59*,24*,
CCOC(=O)[C@@]12CCC3=C1N(CCC3)C(=O)[C@H](CC(=O)NCc1cccc3ccccc13)C2,.,.,4,.,.,.,.,.,
CCCCNC(=O)c1nc(C2CCN(S(=O)(=O)c3ccc(F)c(F)c3)CC2)oc1-c1ccccc1,.,.,0,.,.,0,.,.,
CC1(C(=O)Nc2cccc(NS(C)(=O)=O)c2)CCN1CCc1ccccc1 (configuration not stated),.,.,5,.,.,0,.,.,
CCCn1nc(C(=O)Nc2cc(S(=O)(=O)Nc3ccc(OC)cc3)ccc2O)c2ccccc2c1=O,-11,.,62*,-3,1,0,54*,19*,
CC1CCN(C(=O)c2[nH]cnc2C(=O)N(C)CCO)CC1,.,.,0,.,.,.,.,.,
O=C(O)c1ccc(/C=N/NC(=O)c2cc3ccccc3cc2O)cc1,-1,.,47*,-6,-1,0,23,7.6*,
Cn1c(Cc2ccccc2)nnc1SCC(=O)NC1CC1,1,43,0,-14,-1,0,.,.,
Cc1ccc(CC(=O)NCc2ccc3c(c2)OCO3)cc1,0,-46,3,1,3,1,.,.,
Cc1ccc(F)cc1NC(=O)c1ccc(NS(=O)(=O)c2ccc(Br)s2)cc1,2,-18,41*,-6,-4,0,38*,11*,
N#CC1=C(N)Oc2n[nH]c(-c3cccs3)c2C1c1ccoc1 (configuration not stated),20,5,7,-3,2,0,.,.,
Cc1ccc(S(=O)(=O)N2[C@@H](c3ccc(Br)cc3)C(C(=O)O)=CC[C@H]2c2ccc(C(C)C)cc2)cc1,.,.,10,-6,-3,0,.,.,
N#C/C(=C(/O)CCl)c1nc(-c2ccccc2)cs1,.,-61,42*,-1,2,0,38*,18*,

# Source: PubChem (several laboratories)
